Each structure is given as a SMILES string. Values joined by “and” are separate entries in the source; they are usually repeats but may differ in a detail not shown here. Identical values can stand only once. Out of some 190,000 compounds screened, about 1,300 (0.68%) were called active. What follows is part of a selection rich in actives, with near analogues and random picks from the rest. Unmarked numbers belong to inactive results. Cut-off read from the data, not from the text of the source: active = inhibition above about 50%; inactive = the rest.

This passage reports inhibition results from PubChem BioAssay AID1220 (Sanford-Burnham Center for Chemical Genomics, 2008).

Chain of Mannose-6-phosphate isomerase (Homo sapiens) (P34949 whole entry, looked up): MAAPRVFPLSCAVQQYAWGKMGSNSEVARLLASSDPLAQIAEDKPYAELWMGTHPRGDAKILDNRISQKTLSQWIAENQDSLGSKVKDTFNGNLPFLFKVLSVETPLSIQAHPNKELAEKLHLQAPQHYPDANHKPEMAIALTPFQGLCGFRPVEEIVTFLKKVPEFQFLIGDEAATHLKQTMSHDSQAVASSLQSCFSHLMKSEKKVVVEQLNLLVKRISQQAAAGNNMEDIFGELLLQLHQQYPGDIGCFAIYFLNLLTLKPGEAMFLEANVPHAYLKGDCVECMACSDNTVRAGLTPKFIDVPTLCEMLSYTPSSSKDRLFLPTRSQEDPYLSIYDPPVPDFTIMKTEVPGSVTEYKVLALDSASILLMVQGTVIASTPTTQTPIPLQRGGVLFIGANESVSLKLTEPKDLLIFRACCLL

This assay concerns the target Mannose-6-phosphate isomerase (Homo sapiens) (UniProt P34949). Put plainly: human PMI inhibitors, high substrate, primary screen, biochemical, fluorescence intensity, high mannose 6-phosphate (AID 1220). To be noted: recombinant PMI enzyme, coupled fluorescence intensity; at 20 µM; hits give high values.
In the case of `COc1ccc(S(=O)(=O)N(C)CC(=O)Nc2ccc(C(N)=O)cc2)cc1OC`, the inhibition (as a rule, the drop in the measured response relative to a control, in per cent) is -13.3%.

Regarding `CC(=O)Nc1ccc(OCC(O)CN2CCN(c3cc(Cl)ccc3C)CC2)cc1` (configuration not stated), the inhibition was -2%.

Take `O=C(COC(=O)c1c2ccccc2cc2ccccc12)Nc1ncc(C(F)(F)F)cc1Cl`: the inhibition is 2.9%.

Take `NS(=O)(=O)c1ccc(CCNC(=O)NC2(C(F)(F)F)Oc3ccccc3O2)cc1`: the inhibition was -9.2%.

Regarding `COc1ccc(Nc2nc(N)nc(CSc3nncn3C)n2)cc1`, the inhibition was 4.9%.

In the case of `N#CC1(C#N)CC(C=O)=C(N)C1(C#N)CC(=O)C12CC3CC(CC(C3)C1)C2` (configuration not stated), the inhibition was 32.5%.

For the molecule `CSc1nc(-c2ccccc2)c(-c2ccccc2)[nH]1`, the inhibition is -9.1%.

Consider `Cc1ccc(S(=O)(=O)N2CCC(=O)N(CCOCc3cccc(F)c3)CC2)cc1`, for which the inhibition is 6.5%.

Consider `CCOC(=O)C1=C(C)N(C)C(=O)NC1c1c(C)nn(-c2ccc(C)cc2)c1Cl` (configuration not stated), for which the inhibition was -4%.

`CCOC(=O)N1CCN(c2cc(N(C)CCO)c([N+](=O)[O-])c3nonc23)CC1`: the inhibition is 55.5% (active).

In the case of `O=c1c2ccccc2c2ccccc2c(=O)n1-c1ccccc1`, the inhibition was -1.1%.

`CCOC(=O)c1c(-c2ccc(C)o2)csc1N`: the inhibition is 51.6% (active).

Take `CS(=O)(=O)c1ccccc1-c1nc(-c2cccc(Cl)c2)no1`: the inhibition is 9.9%.

For `COc1ccc(C(=O)Nc2cc(OC)cc(OC)c2)cc1`, the inhibition was 10%.

With `COc1ccc(CCNc2ccc(S(=O)(=O)N3CCCC3)cc2[N+](=O)[O-])cc1`, the inhibition was -0.1%.

As to `COc1cc(/C=C/C(=O)N2CCCc3ccccc32)cc(OC)c1OC`, the inhibition is -12.4%.

For `O=C(O)c1ccccc1/C=N/Nc1nc(N2CCCCC2)nc(N2CCCCC2)n1`, the inhibition was -0.2%.

As for `C1CCCN(c2nc3nonc3nc2N2CCCCCC2)CC1`, the inhibition is -3.2%.

For the molecule `COc1cc2nc3c4ccccc4n(CC#N)c3nc2cc1OC`, the inhibition is -0.4%.

On to `CCC(=O)N1CCN(c2ccccc2NC(=O)Cc2ccccc2)CC1`, for which the inhibition is 3.5%.

As to `O=C(/C=C/c1c[nH]c2ccccc12)c1ccccc1`, the inhibition was 52.5% (active).

Consider `COCCn1c(=O)c2c(nc3n2CCN3c2ccc(C)cc2)n(C)c1=O`, for which the inhibition was 0.4%.

As for `Nc1cc(Cl)ccc1Oc1ccc(Cl)cc1`, the inhibition is -1.6%.

As to `COc1cccc(C(=O)Nc2ccc(S(=O)(=O)Nc3onc(C)c3C)cc2)c1`, the inhibition was -1.9%.

For the molecule `Cc1ccc(NC(=O)CS(=O)CC(=O)NCCCN(C)c2ccccc2)cc1` (configuration not stated), the inhibition was 11.5%.

Regarding `COc1ccc(NC(=O)Nc2ccc(C(=O)N3CCOCC3)cc2)c(OC)c1`, the inhibition was 0.2%.

As for `O=C(O)/C=C/C(=O)N1CCN(c2ccccc2F)CC1`, the inhibition is 2.7%.

`Cc1cc2nn(-c3cccc4ccccc34)nc2cc1N`: the inhibition is 75.5% (active).

Consider `COc1ccccc1Cn1c(/C=C/c2ccccc2)nc2ccccc21`, for which the inhibition was 4.9%.

Take `Cc1c(OCC(F)(F)F)ccnc1CS(=O)c1nc2ccccc2[nH]1` (configuration not stated): the inhibition is 4.7% and 13.1%.

With `CCOC(=O)c1ccc(N/C=C2/CCCC(C)C2=O)cc1` (configuration not stated), the inhibition was 8.1%.

Consider `O=S(=O)(N/N=C/c1ccc(F)cc1)c1ccccc1`, for which the inhibition was 4.7%.

Regarding `C=CCOC(=O)C1=C[C@@H](c2ccccc2)C[C@@H](OCc2ccc(CO)cc2)O1`, the inhibition was -6.1%.

In the case of `Cc1cc(NC(=O)CN2CCN(S(=O)(=O)c3ccc(Cl)cc3)CC2)no1`, the inhibition was 2.2%.

As for `CN1CCN(C(=O)c2ccccc2NC(=O)C(C)(C)C)CC1`, the inhibition is 10.4%.

As for `COc1ccc(O)c(C=NCC(C)N=Cc2cc(OC)ccc2O)c1` (configuration not stated), the inhibition was 51.9% (active).

As to `O=C(CCOc1ccccc1)Nc1cccc(S(=O)(=O)Nc2ccccc2Cl)c1`, the inhibition was 13.1%.

As to `Oc1ccc(CCC2CCCCN2Cc2nc(C3CC3)no2)cc1` (configuration not stated), the inhibition was 5.5%.

Regarding `C/C(CC(=O)Nc1cccc(Cl)c1Cl)=N\NC(=O)c1ccccc1N`, the inhibition was 3.3%.

With `Cc1nc2ccc(Cl)cc2nc(C)/c1=N\O`, the inhibition is 32.9%.

In the case of `COc1ccc(C(=O)Nc2cccc(C(C)=O)c2)c(OC)c1OC`, the inhibition was 8.1%.

For `COCc1cc(CN2CCN(C)CC2)c(O)c2ncccc12`, the inhibition was 37.9%.

As to `CCCCNC(=S)N(C)/N=C/c1c(C)[nH]c2ccccc12`, the inhibition is 9.5%.

On to `CC1=CC(=O)C(C(C)C)=CC1=NC(=O)c1ccc(C)cc1`, for which the inhibition was 79% (active).

On to `Nc1ccc(O)cc1C(=O)OCC(=O)c1ccc(C2CCCCC2)cc1`, for which the inhibition is 60.3% (active).

Take `CCc1ccc(NC(=O)CC2C(=O)Nc3c2c(=O)n(C)c(=O)n3C)cc1` (configuration not stated): the inhibition was 2.9%.

With `CCN(CC)c1ccc(/C=N/N=C(N)N)c(O)c1`, the inhibition was 64% (active).

On to `CC(NC(=O)C1CCCN1C(=O)OCc1ccccc1)c1ccccc1` (configuration not stated), for which the inhibition is -0.5%.

Consider `C/C(=N/Nc1nc(-c2ccccc2)cc(-c2ccccc2)n1)c1ccc(N)cc1`, for which the inhibition is 3.6%.

Regarding `Fc1ccccc1COc1ccc2ccccc2c1CNc1nn[nH]n1`, the inhibition is -1.6%.

On to `COc1cc2cc(C(N)=O)c(N)nc2cc1OC`, for which the inhibition is -0.4%.

With `CC1(C)CC(=O)C(C=Nc2ccc(N)cc2)=C(O)C1`, the inhibition was 33.3%.

For `CC(C)(C)NC(=S)Nc1cccc(C(F)(F)F)c1`, the inhibition is 2.1%.

As for `Cc1ccc(C2N(C)c3ccccc3-c3nc4ccccc4n32)o1` (configuration not stated), the inhibition is 3.8%.

Regarding `CCn1c(C)c(C(C)=O)c(N2CCN(c3ccc(OC)cc3)CC2)nc1=S`, the inhibition was 50.3% (active).

For the molecule `Cc1nc(NC(=O)CN(C)S(=O)(=O)c2ccc(Br)cc2)sc1C`, the inhibition was 1.7%.

Turning to `CC(=O)Nc1cc(Cl)ccc1OS(=O)(=O)c1ccc(C)cc1`, the inhibition was 6.5%.

For the molecule `NC(=S)Nc1ccc2c(c1)OCO2`, the inhibition was 1.7%.

For `CCOc1ccc(/C=C2\SC(N3CCc4ccccc4C3)=NC2=O)cc1`, the inhibition was 3.5%.

In the case of `O=C1CC(=O)N(CCc2ccccc2)C(=O)N1CCc1ccccc1`, the inhibition is 7.8%.

Regarding `COc1ccc(CN2CCNC(=O)C2CC(=O)N2CCCCO2)c(OC)c1` (configuration not stated), the inhibition was 27.5%.

As to `COc1ccccc1C(=O)Nc1ccccc1SC`, the inhibition was 10.6%.

In the case of `Cc1cc(-c2[nH]nc3c2C(c2ccc(Cl)cc2)C(C#N)=C(N)O3)c(C)s1` (configuration not stated), the inhibition was 26.2%.

On to `CCOc1cc(NC(=S)Nc2cccc(OC)c2)c(OCC)cc1NC(=O)c1ccc(C)cc1`, for which the inhibition was 55.1% (active).

As for `CCCN(CCC)CCNC(=O)CCC(=O)Nc1ccc2nc(N3CCN(C)CC3)cc(C)c2c1`, the inhibition was 42.5%.

As to `CN1CCN(C(=O)C2=C[C@H](C(C)(C)C)C[C@H](OCCCCO)O2)CC1`, the inhibition was 0.2%.

On to `COc1ccc(/C=N/c2oc(C)c(C)c2C#N)c(OC)c1`, for which the inhibition is 51.5% (active).

On to `COc1ccc(OCC(=O)Nn2c(-c3ccc(C)cc3)nc3ccccc3c2=O)cc1`, for which the inhibition was 12.7%.

Regarding `CC(=O)Nc1ccc(N=Cc2ccc(OCc3ccccc3)cc2)cc1`, the inhibition is 10.3%.

Take `COCCNC(=S)Nc1cccc2cnccc12`: the inhibition is 48%.

Take `CC(=O)NC(=S)Nc1ccc(S(=O)(=O)N2CCOCC2)cc1`: the inhibition is -4.7%.

With `Cc1ccc(O)c(N=Cc2cccs2)c1`, the inhibition was 65.7% (active).

With `Cc1ccc(-c2nnn(CC(=O)N(CC3CCCO3)C(C(=O)NCC3CCCO3)c3ccc(F)cc3)n2)o1` (configuration not stated), the inhibition is 2.7%.

As for `O=[N+]([O-])c1ccc(O)c(/C=N/Nc2ccccn2)c1`, the inhibition was -20.1%.

On to `Cc1cc(C(=O)N/N=C/c2ccc3c(c2)OCO3)c(C)n1-c1ccc(F)cc1`, for which the inhibition is -30.4%.

`N#Cc1c(N)n(-c2ccccc2)c(=O)c2cc([N+](=O)[O-])ccc12`: the inhibition is 36.6%.

As for `Nc1ccc2c(c1)-c1ccccc1S(=O)(=O)N2`, the inhibition is 52.3% (active).

Take `O=C(NC(=S)Nc1nc(-c2ccc(Cl)cc2)cs1)c1cccs1`: the inhibition was -11.6%.

Turning to `Cn1ccnc1C(O)c1ccccc1` (configuration not stated), the inhibition was 15.2%.

In the case of `CC1=CC(=O)C=C(C)C1=NOc1ccc([N+](=O)[O-])cc1`, the inhibition is 53.2% (active).

For the molecule `O=C(O)/C=C/C(=O)Nc1ccc2nccnc2c1`, the inhibition was 56.2% (active).

Turning to `Cc1noc(C)c1COC(=O)CNC(=O)c1cccc(F)c1`, the inhibition was -11.8%.

In the case of `O=C(NCc1ccccc1)C1=C[C@@H](c2ccc(Br)cc2)C[C@@H](OCc2ccc(CO)cc2)O1`, the inhibition is 55.2% (active).

Consider `O=C1NC(c2ccc(-c3ccccc3[N+](=O)[O-])o2)C(C(=O)c2ccc(F)cc2)C(O)(C(F)(F)F)N1` (configuration not stated), for which the inhibition is 42.1%.

For the molecule `Nc1ccc(N2CCCCC2)cc1N1CCCCC1`, the inhibition was 46.4%.

Regarding `COc1ccc(NC(=O)CCC(=O)OCc2ccc(C(=O)Oc3ccc(Cl)cc3)cc2)cc1`, the inhibition is -5.2%.

Regarding `COc1ccc(C2C3C(=O)N(Cc4ccccc4)C(=O)C3ON2c2ccccc2)c(OC)c1OC` (configuration not stated), the inhibition is 15%.

In the case of `O=c1/c(=C/c2ccc(CNS(=O)(=O)c3ccccc3)o2)sc2n1CCN=2`, the inhibition is 13.7%.

For the molecule `Oc1ccc(COCc2ccccc2)c2cccnc12`, the inhibition was 46.2%.

Turning to `COCCNC(=O)/C(C#N)=C/c1cc(C)n(C2CCCCC2)c1C`, the inhibition was -6.4%.

For the molecule `CCOc1ccc(N(CC(=O)N2CCCC2)S(=O)(=O)c2c(C)noc2C)cc1`, the inhibition was 0.9%.

For the molecule `O=C(Cc1c[nH]c2ccccc12)NCc1ccccc1F`, the inhibition was 7.1%.

Take `Cc1nc2sc(C(c3ccccc3)N3CCOCC3)c(O)n2n1` (configuration not stated): the inhibition was 3.4%.

`CCOc1ccccc1NC(=O)COC(=O)C(CC)c1ccccc1` (configuration not stated): the inhibition was 64.5% (active).

As for `CC1CCCCC1NCC(=O)NCc1ccc(F)cc1` (configuration not stated), the inhibition is -10.5%.

Consider `CC(=O)C1=C(C)OC(N)=C(C#N)C1c1cccc([N+](=O)[O-])c1` (configuration not stated), for which the inhibition was 56.7% (active).

Consider `Cc1nn(-c2ccccn2)c2c1C(c1ccccn1)C1=C(CCCC1=O)N2` (configuration not stated), for which the inhibition is 0.2%.

Regarding `COc1cc(C2CC(=O)NC3=C2C(=O)CC(C)(C)C3)ccc1O` (configuration not stated), the inhibition was 4.3%.

For the molecule `Cc1nc2ccccn2c1C(=O)NN=C1CCCC1`, the inhibition is -5%.

As for `C#CCOCCOCCOCCNc1nc(N2CCN(C(=O)Cn3cc(CCCN=C(N)N)nn3)CC2)nc(N2CCN(C(=O)[C@H]([C@@H](C)CC)n3cc(CCCN=C(N)N)nn3)CC2)n1`, the inhibition is -53.5%.

With `C[C@@H]1O[C@@H](OC[C@H]2O[C@@H](Oc3c(-c4ccc(O)c(O)c4)oc4cc(O)cc(O)c4c3=O)[C@H](O)[C@@H](O)[C@@H]2O)[C@H](O)[C@H](O)[C@H]1O`, the inhibition is 18.4%.

With `Nc1[nH]ncc1-c1ccc(Cl)cc1`, the inhibition is -1.5%.
